SMILES strings stand for the structures. The source made the active and inactive calls.
Note: test concentration not given here.

The nature of one assay: JC-1 mitochondrial signal, unstimulated HepG2 cells – cell-based, JC-1 fluorescence, 24 h, 100 nL compound, profiling panel (AID 1167). As to conditions: HepG2 mitochondrial potential, higher = more signal.
Regarding `COC(=O)[C@@]1(Cc2ccccc2)[C@@H]2C(=CC(=O)[C@H]2CC(=O)C(=O)N(C)C)CN1C(=O)c1ccccc1`, the z-score was determined as 2.58.

In the case of `CCOC(=O)C[C@H]1[C@H](OC(=O)Cc2ccc3c(c2)OCO3)[C@@H](NC(=O)Cc2ccc(OC)cc2)c2cc(OCCCO)ccc2N1C(=O)c1ccc2ccccc2n1`, the z-score turned out to be 1.84.

As for `CC1CC/C=C\[C@H]2OC34C=CCN(C(C)C)C(=O)[C@H]3N(CCCCCCO)C(=O)[C@@H]4C2C(=O)O1` (stereo partly drawn), the z-score is -0.0558.

The next assay in a line: JC-1 mitochondrial signal, unstimulated adipocytes – cell-based, JC-1 fluorescence, 3T3-L1 adipocytes, 24 h, 100 nL compound, profiling panel (AID 1168). To be noted: JC-1 mitochondrial fluorescence, higher = more signal, called active from +8 up or from −8 down.
With `CCCCCCc1nc(C2CC2)cc2c1[Si](C(C)C)(C(C)C)OC2`, the z-score is -0.0319 (inactive).

Take `COc1ccc([Si](C)(C)[C@H]2[C@H](CCO)O[C@@]3(C(=O)N(Cc4cccc(N5C(=O)COc6ccccc65)c4)c4ccccc43)[C@@H]2C)cc1`: the z-score is 1.93 (inactive).

On to `C=C(/C(=C/C[C@H](OC(=O)c1ccncc1)c1ccc(CO)o1)c1cc(C(=O)OC)ccc1OC)C(C)C`, for which the z-score was -1.63 (inactive).

`COC(=O)[C@@]1(Cc2ccccc2N=[N+]=[N-])N=C(c2ccc(OCCCO)cc2)O[C@H]1c1ccccc1N=[N+]=[N-]`: the z-score is -0.0913 (inactive).

Regarding `O=C1O[C@H](c2ccccc2)[C@H](c2ccccc2)N2[C@H]1[C@@H](C(=O)Nc1nc3ccccc3s1)[C@]1(C(=O)Nc3ccccc31)[C@H]2c1ccc(OCCO)cc1`, the z-score is 3.24 (inactive).

As for `C=CCC(OC(C)=O)[C@@H]1[C@@H](N(Cc2cc3ccccc3o2)C(=O)c2ccc(C)cc2)c2cc(OCCCO)ccc2N1C(=O)Cc1ccc(OC)cc1` (stereo partly drawn), the z-score was 0.235 (inactive).

With `C[C@@H]1ON(c2ccc(C(=O)OC(C)(C)C)cc2)[C@H](c2ccc(O)cc2)[C@H]1C(=O)N1C(=O)OC[C@H]1Cc1ccccc1`, the z-score was -0.493 (inactive).

On to `C=CCNC(=O)[C@H]1[C@@H]2C(=O)O[C@@H](c3ccccc3)[C@@H](c3ccccc3)N2[C@@H](c2ccc(O)cc2)[C@]12C(=O)Nc1ccc(C#CC3(O)CCCCCC3)cc12`, for which the z-score is -1.62 (inactive).

Regarding `CCCC[C@@H]1C[C@H]1[C@@H](NC(=O)Cc1ccccc1)c1ccc(-c2ccccc2)cc1`, the z-score was -0.118 (inactive).

For `C=C(COC)/C(=C/C[C@H](OC(=O)c1ccncc1)c1ccccc1OCCO)c1cnc2ccccc2c1`, the z-score is -0.296 (inactive).

Take `[N-]=[N+]=Nc1ccccc1[C@@H]1OC(c2ccc(OCCCO)cc2)=N[C@]1(Cc1ccccc1)C(=O)NCC(O)CO` (stereo partly drawn): the z-score is 0.778 (inactive).

As to `CC(C)N1CC=CC23O[C@@H]4C=CCOC(=O)[C@@H]4[C@H]2C(=O)N(CCCO)[C@@H]3C1=O` (stereo partly drawn), the z-score is 0.253 (inactive).

Take `CC(c1ccccc1)C(O)C1C=CC2C(=O)N(c3ccccc3)C(=O)C2N1Nc1ccc([N+](=O)[O-])cc1` (stereo not drawn): the z-score is -1 (inactive).

As to `CC(C)C(CO)N1C(=O)[C@@H]2C3C(=O)OCCC/C=C\[C@H]3OC23C=CCN(C(C)(C)C)C(=O)[C@@H]13` (stereo partly drawn), the z-score is 0.306 (inactive).

As to `COCCCNC(=O)[C@@]1(Cc2ccccc2N=[N+]=[N-])N=C(c2ccc(OCCCO)cc2)O[C@H]1c1ccccc1`, the z-score is 1.27 (inactive).

Consider `CN1C(=O)C2C=CC(C(O)c3ccc(F)cc3)N(Nc3ccccc3)C2C1=O` (stereo not drawn), for which the z-score is -0.8 (inactive).

For the molecule `COCCOC(=O)N1C(=O)[C@@]2(c3cc(C#CC4=CCCCC4)ccc31)[C@H](c1ccc(OCCO)cc1)N1[C@H](c3ccccc3)[C@H](c3ccccc3)OC(=O)[C@H]1[C@@H]2C(=O)NC[C@H](O)c1ccccc1`, the z-score was 0.758 (inactive).

Regarding `COC(=O)C1=CC(CCCO)=CC(C2CC2)N(C)C=C1C(=O)OC` (stereo not drawn), the z-score is -0.757 (inactive).

In the case of `O=C(NCC(F)(F)F)[C@@H]1c2ccccc2C(=O)N(Cc2ccc(OC(F)(F)F)cc2)[C@H]1c1ccc(CO)cc1`, the z-score was 0.506 (inactive).

For the molecule `COc1cccc(/C=C/C=O)c1`, the z-score is 0.532 (inactive).

In the case of `COC(=O)C(CC#Cc1ccc2c(c1)[C@]1(C(=O)N2)[C@H](c2ccccc2OCCO)N2[C@H](c3ccccc3)[C@H](c3ccccc3)OC(=O)[C@H]2[C@@H]1C(=O)NC[C@H](O)c1ccccc1)C(=O)OC`, the z-score was 1.01 (inactive).

In the case of `CC(C)OC(=O)C=C1C[C@@H](c2ccc(C(F)(F)F)cc2)O[C@@H](c2ccc(C(F)(F)F)cc2)O1`, the z-score is 0.958 (inactive).

Consider `CN(C)C(=O)[C@@]1(Cc2ccccc2CN=[N+]=[N-])N=C(c2ccc(OCCCO)cc2)O[C@H]1c1ccccc1CN=[N+]=[N-]`, for which the z-score was -1.34 (inactive).

In the case of `CCCNC(=O)[C@@]1(c2ccc([N+](=O)[O-])cc2)CC(=O)N(C2CCCCC2)[C@@H]1c1ccc(CO)cc1`, the z-score is -1.19 (inactive).

Turning to `CC(C)N1C(=O)C[C@@](C(=O)NCCCN(C)C)(c2ccc([N+](=O)[O-])cc2)[C@H]1c1ccc(CO)cc1`, the z-score was -1.18 (inactive).

`O=C1N(Cc2ccccc2)Cc2ccccc2[C@@H]2OC(c3ccc(OCCCO)cc3)=N[C@]12CCS(=O)(=O)c1ccccc1`: the z-score was 0.676 (inactive).

Regarding `COC(=O)[C@@]1(Cc2ccc(OC)cc2)[C@@H]2C(=CC(=O)[C@H]2CC(=O)C(=O)N(C)C)CN1C(=O)c1ccccc1`, the z-score was -0.283 (inactive).

As to `COc1ccc([Si](C)(C)[C@@H]2[C@@H](CC(=O)N3Cc4ccccc4C[C@H]3CO)O[C@]3(C(=O)N(C)c4ccccc43)[C@H]2C)cc1`, the z-score is 1.08 (inactive).

Regarding `C=C[C@@H](COC(C)=O)N(C(=O)OC(C)(C)C)S(=O)(=O)c1ccc(Br)cc1`, the z-score was 0.122 (inactive).

Consider `C=CCOC(=O)[C@H]1[C@@H]2C(=O)O[C@@H](c3ccccc3)[C@@H](c3ccccc3)N2[C@@H](c2ccc(OCCOC(=O)[C@@H]3C[C@@H]4C(=O)N[C@@H](CCCCNC(C)=O)C(=O)N4[C@@H]3c3ccc(O)cc3)cc2)[C@]12C(=O)Nc1ccc(I)cc12`, for which the z-score is 2.24 (inactive).

For `O=c1n(-c2ccccc2)c(=O)n2n1CC(COc1ccccc1)=C([C@H](O)CCc1ccccc1)[C@@H]2CO`, the z-score was 0.0027 (inactive).

On to `CN(C)C(=O)[C@]1(CCS(=O)(=O)c2ccccc2)N=C(c2ccc(OCCCO)cc2)O[C@@H]1c1ccccc1N=[N+]=[N-]`, for which the z-score was -0.00563 (inactive).

For the molecule `COC(=O)[C@@]1(Cc2ccccc2)[C@@H]2C(=CC(=O)[C@H]2CC(=O)C(=O)N(C)C)CN1C(=O)c1ccccc1`, the z-score was -0.0995 (inactive).

With `CCOC(=O)C[C@H]1[C@H](OC(=O)Cc2ccc3c(c2)OCO3)[C@@H](NC(=O)Cc2ccc(OC)cc2)c2cc(OCCCO)ccc2N1C(=O)c1ccc2ccccc2n1`, the z-score was 0.929 (inactive).

Turning to `CC1CC/C=C\[C@H]2OC34C=CCN(C(C)C)C(=O)[C@H]3N(CCCCCCO)C(=O)[C@@H]4C2C(=O)O1` (stereo partly drawn), the z-score is -0.0814 (inactive).

(Values after PubChem BioAssay.)
